Source: PubChem
Hits are enriched below; roughly 3.8% of the tested compounds scored in any of these assays.
HepG2 tox-1 – qHTS for Inhibitors of TGF-b: Cytotox Counterscreen. 410,000 compounds, 0.76% hits. HepG2 CAGA-GFP viability, ATP luminescence, 18 h. Potency, µM (series often up to 46.1 µM), inactives show at the top dose activity change, negative = cytotoxicity, actives largely listed as cytotoxic
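CellTiter-Glo luminescence gave cytotoxicity after 18 hours at 37 degrees C. The cells were HepG2 CAGA-GFP in 1% FBS DMEM, stimulated with 500 pg/mL TGF-beta after compound addition. %Activity was normalised to no-cell wells (complete cell-killing) and DMSO (no toxicity), and curves were fitted and classified.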
TGFb inhibitor – qHTS for Inhibitors of TGF-b; HepG2 CAGA-GFP TGF-b/SMAD3 reporter, GFP fluorescence, 18 h; TGF-beta stimulated, 500 pg/mL final; Potency, µM (top dose mostly 46.1 µM), for the others: at the top dose activity, negative = inhibition, usual class: inhibitors; 410,000 compounds, 1.2% hits; further: on the % scale 0 is the no-effect control and ±100 the full control effect; nearly all actives have a fitted effect of over 65% in size
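Cell-based qHTS in HEPG2 carrying a CAGA-GFP Smad reporter; compounds added before 500 pg/mL final TGF-beta, 18 h incubation at 37 degrees C, GFP fluorescence quantified per cell by imaging cytometry.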
Nrf2 block – Nrf2 qHTS screen for inhibitors; A549 ARE-Fluc reporter, luciferase luminescence, 18-24 h; 360,000 compounds, 2.1% hits; Potency, µM (highest dose often 46 µM), for the others: at the highest dose activity change, negative = inhibition, most hits filed as inhibitors; further: on the % scale 0 is the no-effect control and ±100 the full control effect; nearly all actives have a fitted effect of over 60% in size
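Quantitative HTS in A549 cells stably bearing an antioxidant response element-firefly luciferase construct. Inhibition of Nrf2-driven transcription was scored by luminescence after 18-24 h of compound exposure at 37 °C.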
ATXN viability – Viability Counterscreen for Primary qHTS for Inhibitors of ATXN expression. S2 cells (HEK-293 line with an ATXN2-luciferase reporter) viability, CellTiter-Fluor protease fluorescence, 24 h. Potency, µM (highest dose often 56.7 µM), actives largely listed as cytotoxic. 400,000 compounds, 0.49% hits. AID 651635, 2014; further: nearly all actives have a fitted effect of over 40% in size
ATXN2 expr inh – Primary qHTS for Inhibitors of ATXN expression. HEK-293 ATXN2-luciferase reporter, luminescence, 24 h. Potency, µM (highest dose often 57 µM), for inactives: at the highest dose activity change, negative = inhibition, most hits filed as inhibitors. 360,000 compounds, 0.72% hits. AID 1745845, 2022; further: on the % scale 0 is the no-effect control and ±100 the full control effect; nearly all actives have a fitted effect of over 55% in size
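qHTS (up to 57 uM final) was run with 24 h compound exposure of reporter cells at 37 °C. Each well was multiplexed: SteadyGlo luminescence measured ATXN2-luciferase expression after a fluorogenic Gly-Phe-AFC viability readout (25 uM final).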
A549 tox-1 – Nrf2 qHTS screen for inhibitors: counterscreen for cytotoxicity | A549 ARE-Fluc cells, CellTiter-Fluor viability, 18-24 h | Potency, µM (series often up to 46 µM), for inactives: at the highest dose activity change, negative = cytotoxicity, hits mostly inhibitors | 390,000 compounds, 0.16% hits | AID 504648, 2011; further: on the % scale 0 is the no-effect control and ±100 the full control effect
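A549 ARE_Fluc cells in 5% FBS OPTI-MEM were exposed to compounds in concentration-response for 18-24 h at 37 deg C. Viability was read by CellTiter-Fluor fluorescence (Ex 405/Em 525) after 30 min, before the luciferase read.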
FLuc counter 3 – Nrf2 qHTS screen for inhibitors: Purified Fluc Biochemical Counterscreen for Hit Validation; shares compounds with Nrf2 block; purified firefly luciferase, luminescence inhibition; Potency, µM (top dose mostly 57.5 µM), for inactives: top-dose activity change, negative = inhibition, actives largely listed as inhibitors; 1,400 compounds, 4% hits; AID 720522, 2013; further: on the % scale 0 is the no-effect control and ±100 the full control effect; nearly all actives have a fitted effect of over 65% in size
Target sequence (P08659 whole entry, looked up): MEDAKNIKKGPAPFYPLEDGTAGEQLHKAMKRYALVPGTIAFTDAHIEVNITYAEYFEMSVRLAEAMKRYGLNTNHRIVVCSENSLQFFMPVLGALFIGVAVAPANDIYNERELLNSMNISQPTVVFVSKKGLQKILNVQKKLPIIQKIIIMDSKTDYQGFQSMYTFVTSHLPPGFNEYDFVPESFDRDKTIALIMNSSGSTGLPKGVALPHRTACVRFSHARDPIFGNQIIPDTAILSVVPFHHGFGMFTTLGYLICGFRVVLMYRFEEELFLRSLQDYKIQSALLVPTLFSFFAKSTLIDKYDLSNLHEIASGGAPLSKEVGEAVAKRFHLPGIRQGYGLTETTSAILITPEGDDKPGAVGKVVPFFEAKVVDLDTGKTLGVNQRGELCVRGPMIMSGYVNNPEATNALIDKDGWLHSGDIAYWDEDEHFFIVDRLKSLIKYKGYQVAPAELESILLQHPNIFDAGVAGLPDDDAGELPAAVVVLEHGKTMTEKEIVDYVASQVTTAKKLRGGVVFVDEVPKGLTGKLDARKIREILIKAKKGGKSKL
A549 tox-2 – Nrf2 qHTS screen for inhibitors: A549 ARE-Fluc Cytotoxicity Counterscreen for Hit Validation; 1,400 compounds, 2% hits; A549 ARE-Fluc cells, cytotoxicity counterscreen; shares compounds with Nrf2 block; Potency, µM (series often up to 46.1 µM), inactives show at the top dose activity change, negative = cytotoxicity, usual class: inhibitors;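 further: cells exposed to compounds for 18 to 24 hours; on the % scale 0 is the no-effect control and ±100 the full control effect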
Nrf2 ARE inh – Nrf2 qHTS screen for inhibitors: Nrf2 A549 ARE-Fluc Confirmation Assay for Hit Validation; 1,400 compounds, 74% hits; A549 ARE-firefly luciferase reporter, luminescence; shares compounds with Nrf2 block; AID 720524, 2013; Potency, µM (doses to about 46.1 µM), inactives show at the top dose activity change, negative = inhibition, hits mostly inhibitors; further: on the % scale 0 is the no-effect control and ±100 the full control effect; nearly all actives have a fitted effect of over 65% in size
TGFb CAGA inh – qHTS for Inhibitors of TGF-b: Confirmation of Cherry Picks. shares compounds with TGFb inhibitor. HepG2 CAGA-GFP TGF-b reporter, GFP fluorescence, 18 h; cells stimulated with TGF-beta, 500 pg/mL. Potency, µM (titrated, usually from 46.1 µM), for inactives: at the top dose activity, negative = inhibition, most hits filed as inhibitors. 1,600 compounds, 63% hits. AID 720534, 2013; further: on the % scale 0 is the no-effect control and ±100 the full control effect; nearly all actives have a fitted effect of over 65% in size
HepG2 tox-2 – qHTS for Inhibitors of TGF-b: Cytotox Counterscreen for Cherry Picks. Potency, µM (series often up to 46.1 µM), inactives show at the top dose activity, negative = cytotoxicity, most hits filed as inhibitors. shares compounds with TGFb inhibitor. 1,600 compounds, 27% hits. HepG2 CAGA-GFP viability, ATP luminescence, 18 h; cells stimulated with TGF-beta, 500 pg/mL; further: on the % scale 0 is the no-effect control and ±100 the full control effect; nearly all actives have a fitted effect of over 70% in size
CCL64 TGFb inh – qHTS for Inhibitors of TGF-b: CCL64 Cells Orthogonal Assay for Cherry Picks | shares compounds with TGFb inhibitor | CCL64 CAGA-GFP reporter, TGF-b stimulated, GFP fluorescence, 18 h | Potency, µM (doses to about 46.1 µM), inactives show top-dose activity, negative = inhibition, usual class: inhibitors | 1,600 compounds, 41% hits; further: nearly all actives have a fitted effect of over 65% in size
COP TGFb inh – qHTS for Inhibitors of TGF-b: Hit Validation in HepG2 Cells using COP promoter. shares compounds with TGFb inhibitor. Potency, µM (top dose mostly 46.1 µM), without a hit: at the top dose activity, negative = inhibition, hits mostly inhibitors. 1,600 compounds, 3% hits. HepG2 COP-GFP TGF-b reporter, GFP fluorescence, 18 h; cells stimulated by added recombinant TGF-beta; further: nearly all actives have a fitted effect of over 70% in size
Starred values were filed as active, the others as inactive; i = inactive; ? = inconclusive; . = no result shown; ! = a repeat was not active. The call rests on the fitted dose curve; in most records, active means well fitted curve in the direction sought with a large enough effect; inconclusive means small, poorly fitted or top-dose-only effect, or another doubt; inactive means no such curve, though single readings can be large; an effect the other way counts as inactive or inconclusive. Potency means the concentration at half of the fitted maximal effect.

SMILES	HepG2 tox-1	TGFb inhibitor	Nrf2 block	ATXN viability	ATXN2 expr inh	A549 tox-1	FLuc counter 3	A549 tox-2	Nrf2 ARE inh	TGFb CAGA inh	HepG2 tox-2	CCL64 TGFb inh	COP TGFb inh
CC(=O)OC1(C)CC(C)C(=O)C(C(O)CC2CC(=O)NC(=O)C2)C1 (configuration not stated)	-32.6%	-91.9%	0.058µM*	?	0.0299µM*	?	1.3%	-2.0%	5.17µM*	0.0517µM*	0.13µM*	0.0206µM*	4.9%
CC1OC(OC2CC(O)C3(CO)C4C(O)CC5(C)C(C6=CC(=O)OC6)CCC5(O)C4CCC3(O)C2)C(O)C(O)C1O (configuration not stated)	-54.3%	1.12µM*	0.058µM*	?	0.006µM*	?	0.0%	?	0.0326µM*	3.66µM*	0.291µM*	0.206µM*	36.8%
Cc1[nH]nc2ccc(-c3cncc(OC[C@@H](N)Cc4c[nH]c5ccccc45)c3)cc12	-86.6%	1µM*	5.17µM*	.	2.24µM*	?	-1.2%	?	.	1.64µM*	1.3µM*	-103.4%	-53.1%
CCS(=O)(=O)NCc1nnc2n1-c1ccc(Br)cc1C(c1ccccc1Cl)=NC2	-5.2%	-5.8%	-0.9%	i	.	17.8%	.	.	.	.	.	.	.
CCOC(=O)c1ccc(NC(=O)Nc2cc3c(cc2N2CCCCC2)n(CC)c(=O)n3CC)cc1	-1.8%	?	?	?	-20.6%	-12.1%	.	.	.	.	.	.	.
Nc1ncnc2c1ccn2[C@@H]1O[C@H](CO)[C@@H](O)[C@H]1O	1µM*	0.447µM*	3.66µM*	3.16µM*	1.12µM*	?	-1.7%	?	0.651µM*	0.581µM*	0.92µM*	0.82µM*	45.1%
CC[C@H]1C(=O)OC[C@H]1Cc1cncn1C	.	.	.	i	.	.	.	.	.	.	.	.	.
CC[C@H]1CN2CCc3cc(OC)c(OC)cc3C2C[C@@H]1C[C@H]1NCCc2cc(OC)c(OC)cc21 (some centres not stated)	-19.7%	-108.9%	0.116µM*	?	-76.4%	?	-1.3%	?	0.517µM*	0.0517µM*	2.91µM*	0.0731µM*	35.5%
COc1ccc(CC2NCC(O)C2OC(C)=O)cc1 (configuration not stated)	7.3%	0.112µM*	0.461µM*	?	0.0106µM*	?	1.2%	-5.3%	1.46µM*	0.103µM*	0.366µM*	0.082µM*	-22.8%
CC(C)(N)Cc1ccc(Cl)cc1	.	.	.	i	-7.9%	.	.	.	.	.	.	.	.
CN[C@@H]1Cc2cccc3[nH]c(=O)n(c23)C1	.	.	.	.	-2.9%	.	.	.	.	.	.	.	.
CC(=O)OC[C@]12CCC(C)=C[C@H]1O[C@@H]1[C@H](O)[C@@H](OC(C)=O)[C@@]2(C)[C@]12CO2	-12.8%	-87.8%	0.0184µM*	i	-70.7%	?	-0.5%	-8.8%	2.59µM*	0.0366µM*	0.146µM*	0.0366µM*	-6.9%
CC=C(CC)C1(CCC)C(=O)NC(=S)NC1=O	5.5%	-5.9%	0.5%	i	11.4%	-2.1%	.	.	.	.	.	.	.
COc1cc(OC)cc(C(=O)Nc2ccc(Br)cc2C(=O)c2ccccc2)c1	-0.7%	-6.4%	-15.6%	i	1.3%	2.1%	.	.	.	.	.	.	.
C[C@H]1CCC/C=C/[C@@H]2C[C@H](O)C[C@H]2[C@H](O)/C=C/C(=O)O1	-31.8%	0.126µM*!	0.231µM*!	i	?	?	0.6%	?	.	0.116µM*	?	?	63.9%
Cc1cccc(N(C)S(=O)(=O)c2cc(-c3cnc(C4CC4)o3)ccc2C)c1	-31.5%	?	.	i	2.9%	-4.2%	.	.	.	.	.	.	.
COC(=O)C1=C(c2ccc(F)cc2OCc2ccccc2)C[C@@H]2CC[C@H]1N2C(=O)NCc1ccc(OC)cc1	6.3%	9.7%	?	?	?	-17.5%	.	.	.	.	.	.	.
